We go through 7 compounds from PubChem BioAssay.

Records with an inconclusive call do not appear. Active and inactive are the calls of the source. Unless noted, the limit is not given here; nearly all actives have AC50 up to about 30 µM.

The nature of experiment [1]: viability loss in pontine glioma line – cell-based, SU-DIPG-XIII, MIPE4.0, CellTiter-Glo, qHTS, dose response (AID 1347061; cut-off not given, nearly all actives have AC50 up to about 37 µM;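 also: cells exposed to compound for 48 hours before readout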). Particulars: CellTiter-Glo ATP luminescence. (In ATP-based viability assays light output follows the ATP content of the culture.)
The nature of experiment [2]: viability loss in pontine glioma line – cell-based, JHH-DIPG-1, MIPE4.0, CellTiter-Glo, qHTS, dose response (AID 1347062; cut-off not given, nearly all actives have AC50 up to about 27 µM). Particulars: JHH-DIPG-1 viability, CellTiter-Glo ATP luminescence.
Experiment [3] in a line: viability loss in pontine glioma line – cell-based, SU-DIPG-IV, MIPE4.0, CellTiter-Glo, qHTS, dose response (AID 1347063).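 Also: compound exposure lasted 48 hours before the viability readout.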 The settings on record: CellTiter-Glo ATP luminescence.
The nature of experiment [4]: growth inhibition of DIPG cells – cell-based, MIPE4.0 library, CellTiter-Glo luminescence, qHTS (AID 1347066).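 Also: cells exposed to compound for 48 hours before readout.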 The settings on record: SU-DIPG-VI viability, CellTiter-Glo ATP luminescence.
Experiment [5] is described as follows: growth inhibition, single agent or in combination, cell-based, chromothripsis tumors, cisplatin or BGB combos (AID 1671449; in the data active = inhibition above about 80%;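 also: cells exposed for 96 hours; 0% = vehicle DMSO and 100% = killing by high DMSO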). The settings on record: LFS_MB_P medulloblastoma cells.
The nature of experiment [6]: growth inhibition, single agent and combos, cell-based, chromothripsis tumors, cisplatin or BGB combos (AID 1671450; in the data active = inhibition above about 80%;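 also: cells exposed to compound for four days; 0% = vehicle DMSO and 100% = cell killing by high DMSO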). Particulars: HDN33 neuroblastoma cells, stronger effect = higher value.
Experiment [7] can be described thus: growth inhibition, single agents and combos, ICB984, cell-based, cisplatin or BGB combos, synergistic combos for chromothripsis tumors (AID 1671451; call rule not given here;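 also: cells exposed for 96 hours before readout; 0% = vehicle DMSO and 100% = killing by high DMSO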). The settings on record: ICB984 medulloblastoma cells, drug combinations, stronger effect = higher value.
Experiment [8] can be described thus: growth inhibition, single agents and combos, HTB85, cell-based, BGB or cisplatin IC20 combos, synergistic combos for chromothripsis tumors (AID 1671453; in the data active = inhibition above about 80%;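 also: cells exposed for 96 hours before readout; 0% = vehicle DMSO and 100% = high DMSO killing control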). Particulars: HTB85 osteosarcoma cells, drug combinations, stronger effect = higher value.
Experiment [9] is described as follows: growth inhibition, MDA-MB-436, cell-based, BGB or cisplatin combos, synergistic combos for chromothripsis tumors (AID 1671458; call rule not given here;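 also: cells exposed for 96 hours; 0% = vehicle DMSO and 100% = killing by high DMSO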). Particulars: MDA-MB-436 breast carcinoma growth inhibition, drug combinations, stronger effect = higher value.
Experiment [10] is described as follows: BT084 cell growth, single and combined drugs, ICGC_MB145, cisplatin and BGB IC40 combos (AID 1671461; in the data active = inhibition above about 80%;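 also: cells exposed to drugs for 96 hours; 0% = vehicle DMSO and 100% = high DMSO full killing control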). Particulars: BT084 medulloblastoma cells, drug combinations, stronger effect = higher value.
Experiment [11] in a line: RCMB18 cell growth, single agent and combined, cisplatin and BGB IC40 combos (AID 1671462; in the data active = inhibition above about 80%;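 also: cells exposed to compound for four days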). Particulars: RCMB18 medulloblastoma cells, stronger effect = higher value.
The nature of experiment [12]: CRL1545 cell growth, single agent and combined, cisplatin and BGB IC20 combos (AID 1671464; in the data active = inhibition above about 80%;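 also: cells exposed to compound for 96 hours before readout; 0% = vehicle DMSO and 100% = high DMSO killing control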). Particulars: CRL1545 osteosarcoma cells, stronger effect = higher value.
Experiment [13] in a line: growth inhibition of DIPG cells – cell-based, MIPE5.0 library, qHTS (AID 1347068; cut-off not given, nearly all actives have IC50 up to about 30 µM). The settings on record: SU-DIPG-XXV viability. On the technique in general: In qHTS, concentration-response curves come from the screen itself.
Experiment [14] can be described thus: viability loss with induced miR-34 in A549 – imaging, A549 dox-inducible miR-34, nuclei and caspase counts, primary screen (AID 1347080;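 active = compounds whose cell count with miR-34 switched on is under 0.7 times the count with it off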). Particulars: A549 miR-34 inducible, Hoechst nuclei count, 48 h.
Experiment [15] in a line: MELAS cybrid and Rieske KO viability enhancers – cell-based, MELAS cybrids, Rieske KO mouse fibroblasts, CellTiter-Glo, primary screen (AID 1508586;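 active = mean z-score across replicates of 1.96 or higher in either the MELAS or the Rieske mutant cell line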;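 also: z relative to plate mean and SD of compound and empty wells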). The settings on record: low glucose.
Where [16] appears, read: measured here: with BGB IC20 combination, at 0.5 µM.
Setting [17] is: measured here: with cisplatin IC20 combination, at 0.5 µM.
The mark [18] stands for this setting: stronger effect = lower value, cell number ratio, induced over uninduced.
The mark [19] stands for this setting: measured here: relative caspase fold change +Dox/-Dox.
The mark [20] stands for this setting: measured here: total cells with miR-34 induction, stronger effect = lower value.
Setting [21] is: measured here: total cells without miR-34 induction.
Setting [22] is: MELAS cybrid survival, CellTiter-Glo 48 h, stronger effect = higher value.
The mark [23] stands for this setting: Rieske KO mouse fibroblast survival, CellTiter-Glo 72 h.

As for `O=C(O)CO.[NH2-].[NH2-].[Pt+2]`, the result in experiment [1], in experiment [2], in [3] and in [4] was inactive. Further, the inhibition (as a rule, the relative decrease from the control value, in per cent) in experiment [5] (at 0.5 µM, stronger effect = higher value) is -35.8% (inactive); in [5] (measured here: combination with BGB IC20, at 0.005 µM), -22.6%; in experiment [5] (measured here: combination with BGB IC40, at 0.005 µM) it was -55.5%; in experiment [5] (measured here: combination with BGB IC40, at 0.05 µM) it was -20.9%; in [5] (measured here: combination with cisplatin, at 0.5 µM, stronger effect = higher value), -40.8%; in [5] (measured here: combination with cisplatin, at 5 µM, stronger effect = higher value) it was -22.9%. For the same compound, the inhibition is -38.9% in experiment [6] (BGB combo, at 5 µM); 11.9% (inactive) in [6] (at 0.5 µM); 6.72% in experiment [6] (cisplatin combo, at 5 µM); 3.13% in experiment [6] (setting [16]); 36.3% in experiment [6] (setting [17]); -22.5% in [6] (single agent, at 5 µM). The inhibition in [7] (BGB IC20 combo, at 0.005 µM) was -33.3%; in [7] (BGB IC40 combo, at 0.005 µM), -24.4%; in experiment [7] (BGB IC40 combo, at 0.05 µM), -27.5%; in experiment [7] (at 0.5 µM), -23.1% (inactive); in experiment [7] (cisplatin combo, at 0.05 µM) it was -34.1%; in [7] (cisplatin combo, at 0.5 µM), -33.3%. The inhibition is -25.6% in experiment [7] (cisplatin combo, at 5 µM); -2.84% in experiment [7] (measured here: 5 uM single agent, at 5 µM); 1.55% (inactive) in [8] (at 0.5 µM); 26.1% in [8] (measured here: with BGB IC20, at 0.5 µM); -2.11% in experiment [8] (measured here: with BGB IC20, at 5 µM); -15.5% in experiment [8] (measured here: with cisplatin IC20, at 0.5 µM). Also, the inhibition is -7.66% in [8] (measured here: with cisplatin IC20, at 5 µM); -0.083% in experiment [8] (single agent, at 5 µM); -15.3% (inactive) in experiment [9] (at 0.5 µM); -9.4% in experiment [9] (measured here: BGB combination, at 0.5 µM); 1.16% in experiment [9] (measured here: BGB combination, at 5 µM); -35.5% in experiment [9] (measured here: cisplatin combination, at 0.5 µM). For the same compound, the inhibition in [9] (measured here: cisplatin combination, at 5 µM) was -23.8%; in experiment [10] (at 0.5 µM), -4.94% (inactive); in experiment [10] (cisplatin combination, at 0.5 µM), 2.17%; in [10] (cisplatin combination, at 5 µM) it was -267%; in [10] (measured here: BGB IC40 combination 0.05 uM, at 0.05 µM) it was -15.1%; in [10] (single agent, at 5 µM) it was -4.36%. The inhibition in [11] (at 0.5 µM) is -16.2% (inactive); in experiment [11] (cisplatin combo, at 5 µM), 4.38%; in [11] (measured here: BGB IC40 combination, at 0.05 µM), -28.2%; in experiment [11] (measured here: combination with cisplatin, at 0.5 µM), 6.48%; in [11] (single agent, at 5 µM), -8.12%; in experiment [12] (at 0.5 µM) it was -2.61% (inactive). For the same compound, the inhibition was -12.1% in [12] (setting [16]); 0.578% in [12] (setting [17]); -10.5% in [12] (single agent, at 0.05 µM); -18% in experiment [12] (single agent, at 5 µM).

`NC1CCC(Nc2nc(Nc3ccc(C(=O)N4CCCCC4)cc3)c3ncn(-c4cccc(F)c4)c3n2)CC1` (stereo not drawn): the result in experiment [1], in experiment [2], in experiment [3] and in experiment [4] was inactive.

As to `Clc1cccc(-c2nnnn2Cc2cccnc2)c1Cl`, the result in experiment [1], in [2], in [3] and in experiment [4] was inactive.

With `N[C@H]1CN(c2c(F)cc3c(=O)c(C(=O)O)cn(C4C[C@H]4F)c3c2Cl)CC12CC2` (stereo partly drawn), the compound was classed as inactive in experiment [1], in experiment [2], in experiment [3] and in [4].

For `Cc1cc(-c2nnc3n2CCCCC3)c(C)n1-c1ccccc1`, the outcome in experiment [1], in experiment [2], in [3] and in [4] was inactive.

As to `CCCCCCCCCCCCc1ccc(S(=O)(=O)Nc2nncs2)cc1`, the result in experiment [1], in experiment [2], in experiment [3], in experiment [4] and in [13] was inactive. Further, the fold change in experiment [14] (setting [18]) was 0.927 (inactive); in [14] (setting [19]), 1.16. Besides, the cell count in experiment [14] (setting [20]) is 8010; in experiment [14] (setting [21]) it was 8650. The z-score in experiment [15] (setting [22]) is 0.533 (inactive); in experiment [15] (setting [23]), 0.0837.

On to `O=C(O)C(O)Cc1ccc(O)c(O)c1` (stereo not drawn), for which the outcome in experiment [1], in experiment [2], in [3], in experiment [4] and in [13] was inactive. Also, the results for the fold change in experiment [14] (setting [18]) and in experiment [14] (setting [19]) were 0.928 (inactive) and 0.6, respectively. Also, the results for the cell count in experiment [14] (setting [20]) and in experiment [14] (setting [21]) were 9530 and 10300, respectively. Further, the figures for the z-score in experiment [15] (setting [22]) and in [15] (setting [23]) were -0.385 (inactive) and 0.0393, respectively.
